In assay [1] the target is Retinoic acid receptor RXR-alpha (Homo sapiens) (UniProt P19793). Description: qHTS assay to identify small molecule agonists of the RXR signaling pathway (AID 1159527; calls by dose curve; note: nearly all actives have a fitted effect of over 35% in size). The method in brief: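 Using 9-cis retinoic acid as the reference agonist, chemicals were tested in HEK 293T cells […] for 16 hr; substrate loading lasted 2 hr at room temperature.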
For orientation: In qHTS, concentration-response curves come from the screen itself.

Assay [2] in a line: qHTS assay to identify small molecule agonists of the RXR signaling pathway - cell viability counter screen (AID 1159529). Note: series mostly up to about 77 µM; nearly all actives have a fitted effect of over 50% in size. Summed up:
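Compounds dissolved in DMSO were pinned onto HEK 293T cells carrying a beta-lactamase reporter under RXR-alpha control and incubated 16 hr. Cytotoxicity was then quantified by CellTiter-Glo luminescence.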

The nature of assay [3]: qHTS assay to identify small molecule antagonists of the retinoid acid receptor (RAR) signaling pathway - cell viability counter screen (AID 1159551). Note: nearly all actives have a fitted effect of over 35% in size. Summed up:
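C3RL4 cells were seeded overnight at 37 C, then treated with compounds plus 1 uM (final) retinol for 6 h at 37 C. Viability was read as ATP by CellTiter-Glo luminescence after 30 min at room temperature.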

Assay [4] is described as follows: qHTS assay to identify small molecule antagonists of the estrogen related receptor (ERR) signaling pathway from Tox21 library - cell viability counter screen (AID 1224834). Note: nearly all actives have a fitted effect of over 30% in size. Summed up: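 ERR reporter cells were plated 6 h before compound addition, then exposed to test compounds in DMSO for 17.5 h at 37 C. Viability was read as CellTiter-Fluor fluorescence after a 30-minute incubation at 37 C.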

Assay [5] concerns the target Luciferin 4-monooxygenase (Photinus pyralis) (UniProt P08659). Put plainly: qHTS assay to identify small molecule inhibitors of firefly luciferase (AID 1224835). Note: nearly all actives have a fitted effect of over 25% in size. Note: potency is the fitted concentration of half-maximal effect. The method in brief: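 Quantitative HTS format; KM concentrations of both substrates. Purified P. pyralis FLuc activity quantified from luminescence images.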
Assay [6] in a line: qHTS assay to identify small molecule agonists of the constitutive androstane receptor (CAR) signaling pathway - cell viability counter screen (AID 1224836). Note: series mostly up to about 92 µM; nearly all actives have a fitted effect of over 45% in size. Summed up:
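23 h treatment, 37 C, 5% CO2. Cell line: HepG2 stably expressing hCAR with a CYP2B6-2.2kb construct. Co-treatment: PK11195, 0.75 uM final. Read-out: CellTiter-Fluor fluorescence intensity.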

The nature of assay [7]: qHTS assay to identify small molecule antagonists of the constitutive androstane receptor (CAR) signaling pathway - cell viability counter screen (AID 1224837). Note: series mostly up to about 92 µM; nearly all actives have a fitted effect of over 45% in size. Summed up:
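HepG2 cells stably expressing hCAR and a CYP2B6-2.2kb reporter were plated and pre-incubated 4 hr at 37 C/5% CO2, then given compounds at 15 concentrations plus 50 nM CITCO (final). After 23 hr, viability was read by CellTiter-Fluor fluorescence.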

The nature of assay [8]: qHTS assay to identify small molecule antagonists of the estrogen related receptor signaling pathway with the pleiotropic PPARgamma coactivator (PGC) from Tox21 10K library - cell viability counter screen (AID 1224840; active = well fitted cell-killing curve with a large enough effect in the repeat runs, not every such curve was filed as active; note: nearly all actives have a fitted effect of over 40% in size). Summed up: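 PGC/ERR cells were seeded at 2,000 cells/well and left 6 hours at 37 C/5% CO2 before pin-tool addition of compounds in DMSO. After 17.5 hours at 37 C, CellTiter-Fluor was added and fluorescence read 30 minutes later.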

The target of assay [9] is Thyrotropin receptor (Homo sapiens) (UniProt P16473). Description: qHTS assay to identify small molecule agonists of the thyroid stimulating hormone receptor (TSHR) signaling pathway (AID 1224843; calls by dose curve; note: nearly all actives have a fitted effect of over 45% in size). Summed up:
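Cell line HEK293 with TSHR; density 800/well. Exposure 30 min RT. Readout HTRF cAMP (cAMP-d2/anti-cAMP-cryptate), 1 h RT before reading.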

Assay [10] in a line: qHTS assay to identify small molecule agonists of the hypoxia (HIF-1) signaling pathway - cell viability counter screen (AID 1224844; calls by dose curve; note: nearly all actives have a fitted effect of over 50% in size). Summed up:
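HRE-bla ME-180 cells in medium with 0.5% dialyzed FBS were preincubated 5 hrs at 37C, exposed to compounds for 17 hrs, then viability was read as CellTiter-Glo luminescence after 30 min at room temperature, in the reporter wells.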

A short description of assay [11]: qHTS assay to identify small molecule agonists of H2AX (AID 1224845; active = well fitted activation curve with a large enough effect in the signal ratio in the repeat runs, not every such curve was filed as active; the % refers to the signal ratio). The method in brief:
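Wild-type CHO-K1 cells plated overnight, then exposed 3 hr at 37C to compounds at 15 concentrations (0.76% DMSO). Lysed, then HTRF anti-pH2AX(S139)-cryptate/anti-H2AX-d2 detection after 24 hr at room temperature; emissions 665 and 620 nm.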

The nature of assay [12]: qHTS assay to identify small molecule agonists of the hypoxia (HIF-1) signaling pathway (AID 1224846; active = well fitted activation curve with a large enough effect in the signal ratio in the repeat runs, not every such curve was filed as active; the % refers to the signal ratio). Summed up: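 HRE-bla ME-180 cells (beta-lactamase reporter under hypoxia response element) were plated at 2,000 cells/well in medium with 0.5% dialyzed FBS, rested 5 hrs, then given compounds in DMSO for 17 hrs at 37C, 5% CO2. Reporter induction was read with CCF4-AM FRET substrate.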

A short description of assay [13]: qHTS assay to identify small molecule antagonists of the retinoic acid receptor (RAR) signaling pathway (AID 1159552; note: nearly all actives have a fitted effect of over 50% in size). Summed up: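 Test chemicals and DMSO controls were pin-transferred onto C3RL4 cells a day after seeding; retinol (1 uM final) followed at once. Luminescent reporter output was quantified after 6 hr of co-incubation and 30 min with detection reagent.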

Assay [14] is described as follows: qHTS assay to identify small molecule agonists of the retinoic acid receptor (RAR) signaling pathway (AID 1159553). Note: potency is the fitted concentration of half-maximal effect. Summed up: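 C3RL4 cells carrying a RARE luciferase reporter were plated overnight at 37 C, then exposed to compounds in DMSO for 6 hr at 37 C and 5% CO2. Luminescence was read 30 min after luciferase reagent addition at room temperature.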
In assay [15] the target is Nuclear receptor subfamily 1 group I member 3 (Homo sapiens) (UniProt Q14994). Put plainly: qHTS assay to identify small molecule antagonists of the constitutive androstane receptor (CAR) signaling pathway (AID 1224838). Note: nearly all actives have a fitted effect of over 40% in size. Note: potency is the fitted concentration of half-maximal effect. The method in brief:
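HepG2 cells stably co-transfected with hCAR and a CYP2B6-2.2kb luciferase reporter were seeded 4 h before compound addition at 15 concentrations. Cells were stimulated with 50 nM CITCO (final) for 24 h at 37 C; luciferase luminescence was then read.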

For assay [16] the target is unchanged. Description: qHTS assay to identify small molecule agonists of the constitutive androstane receptor (CAR) signaling pathway (AID 1224839).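 For activation: HepG2 cells stably carrying human CAR and a CYP2B6 luciferase reporter; series mostly up to about 92 µM.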 Note: nearly all actives have a fitted effect of over 15% in size. Note: potency is the fitted concentration of half-maximal effect. The method in brief: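 Compounds tested at 15 concentrations on HepG2 cells stably harbouring hCAR and CYP2B6-2.2kb reporter constructs, co-treated with PK11195 (0.75 uM final), 24 h at 37 C; luminescent reporter signal quantified.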

A short description of assay [17]: qHTS assay to identify small molecule antagonists of the estrogen related receptor (ERR) signaling pathway - cell viability counter screen (AID 1224818).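 Note: series mostly up to about 46 µM; viability measured after 17.5 h of compound exposure.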 The method in brief:
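ERR reporter cells plated 6 h at 37 C/5% CO2, then compounds in DMSO pin-transferred and incubated 17.5 h at 37 C. Viability read as CellTiter-Fluor fluorescence after 30 min at 37 C.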

Assay [18] can be described thus: qHTS assay to identify small molecule antagonists of the estrogen related receptor signaling pathway with the pleiotropic PPARgamma coactivator (PGC) cell viability counter screen (AID 1224822; note: series mostly up to about 46 µM). The method in brief: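 PGC/ERR cells were seeded at 2,000 cells/well, rested 6 h at 37 C/5% CO2, then given compounds in DMSO by pin tool and incubated 17.5 h at 37 C. Viability came from CellTiter-Fluor fluorescence after 30 min.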

Assay [19] in a line: qHTS assay to identify small molecule antagonists of the estrogen related receptor signaling pathway with the pleiotropic PPARgamma coactivator (PGC) from Tox21 10K library (AID 1224841; call rule not given here; note: actives are mostly falling curves and most rising ones were filed inactive; nearly all actives have a fitted effect of over 50% in size; note: potency is the fitted concentration of half-maximal effect). Summed up: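 PGC/ERR reporter cells were seeded at 2,000 cells/well and held 6 hours at 37 C/5% CO2 before pin-tool addition of compounds in DMSO. After 18 hours at 37 C, One-Glo was added and luminescence read after 30 minutes at room temperature.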

Assay [20] can be described thus: qHTS assay to identify small molecule agonists of the estrogen related receptor signaling pathway with the pleiotropic PPARgamma coactivator (PGC) from Tox21 10K library (AID 1224842). Note: nearly all actives have a fitted effect of over 15% in size. The method in brief:
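PGC/ERR reporter cells (NTP line) were seeded 2,000 per well, rested 6 h at 37 C/5% CO2, then pin-dosed with compounds in DMSO for 18 h at 37 C; luciferase read by One-Glo luminescence after 30 min at room temperature.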

SMILES strings stand for the structures. Where “and” joins values, the source holds several entries; their conditions need not be identical. Identical values can stand only once. Results filed as inconclusive are left out. Where a structure was tested more than once in an assay, its records may differ in their call. Calls of active or inactive are those of the source. Unless noted, calls come from the whole dose curve; as a rule, active = well fitted curve in the direction sought with a large enough effect in the repeat runs; inconclusive = weak or mixed curves; inactive = no such curve, though single readings can be large; an effect the other way counts as inactive or inconclusive.

Retinoic acid receptor RXR-alpha (Homo sapiens), sequence (P19793 whole entry, looked up): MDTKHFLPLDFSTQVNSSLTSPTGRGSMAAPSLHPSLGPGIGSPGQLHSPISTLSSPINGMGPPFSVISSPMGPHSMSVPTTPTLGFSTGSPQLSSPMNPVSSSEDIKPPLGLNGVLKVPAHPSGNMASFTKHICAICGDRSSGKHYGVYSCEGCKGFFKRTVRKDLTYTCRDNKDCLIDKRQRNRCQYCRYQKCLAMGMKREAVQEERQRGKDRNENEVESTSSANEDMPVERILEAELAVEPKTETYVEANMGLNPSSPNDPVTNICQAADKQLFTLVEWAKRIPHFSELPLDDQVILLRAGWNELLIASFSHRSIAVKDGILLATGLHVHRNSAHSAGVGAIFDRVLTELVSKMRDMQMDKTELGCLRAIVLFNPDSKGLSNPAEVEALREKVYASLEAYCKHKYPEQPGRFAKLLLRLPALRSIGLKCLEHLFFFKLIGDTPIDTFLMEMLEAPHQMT
Thyrotropin receptor (Homo sapiens), sequence (P16473 whole entry, looked up): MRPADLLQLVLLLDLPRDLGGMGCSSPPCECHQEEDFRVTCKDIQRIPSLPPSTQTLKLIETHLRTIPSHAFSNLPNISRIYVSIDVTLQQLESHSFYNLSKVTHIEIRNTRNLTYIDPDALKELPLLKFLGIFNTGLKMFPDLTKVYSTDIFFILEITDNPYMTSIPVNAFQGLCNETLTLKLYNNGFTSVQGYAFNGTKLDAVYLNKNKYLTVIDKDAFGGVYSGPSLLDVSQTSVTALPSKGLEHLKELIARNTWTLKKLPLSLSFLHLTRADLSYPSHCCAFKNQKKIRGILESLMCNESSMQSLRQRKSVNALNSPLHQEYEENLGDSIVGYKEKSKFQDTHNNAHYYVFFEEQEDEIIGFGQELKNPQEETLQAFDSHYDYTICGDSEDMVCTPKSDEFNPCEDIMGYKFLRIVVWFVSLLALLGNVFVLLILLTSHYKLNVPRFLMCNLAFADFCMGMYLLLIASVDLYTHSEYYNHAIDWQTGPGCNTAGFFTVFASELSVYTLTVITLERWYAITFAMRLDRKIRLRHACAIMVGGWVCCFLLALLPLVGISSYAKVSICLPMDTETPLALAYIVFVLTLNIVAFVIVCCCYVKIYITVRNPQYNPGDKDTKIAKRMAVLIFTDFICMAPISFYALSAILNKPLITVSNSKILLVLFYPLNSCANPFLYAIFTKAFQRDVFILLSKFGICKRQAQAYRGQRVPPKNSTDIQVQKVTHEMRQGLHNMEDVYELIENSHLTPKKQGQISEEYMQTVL
Nuclear receptor subfamily 1 group I member 3 (Homo sapiens), sequence (Q14994 whole entry, looked up): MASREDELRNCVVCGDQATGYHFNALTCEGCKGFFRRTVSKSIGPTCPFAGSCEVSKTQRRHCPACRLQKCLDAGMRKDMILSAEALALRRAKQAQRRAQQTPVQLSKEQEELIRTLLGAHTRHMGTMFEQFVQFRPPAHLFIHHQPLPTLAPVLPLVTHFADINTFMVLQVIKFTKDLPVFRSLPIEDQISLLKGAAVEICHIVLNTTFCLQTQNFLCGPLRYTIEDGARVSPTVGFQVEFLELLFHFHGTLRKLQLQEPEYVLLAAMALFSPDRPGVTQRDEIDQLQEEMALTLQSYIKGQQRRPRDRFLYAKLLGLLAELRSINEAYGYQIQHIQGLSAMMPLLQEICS
Luciferin 4-monooxygenase (Photinus pyralis), sequence (P08659 whole entry, looked up): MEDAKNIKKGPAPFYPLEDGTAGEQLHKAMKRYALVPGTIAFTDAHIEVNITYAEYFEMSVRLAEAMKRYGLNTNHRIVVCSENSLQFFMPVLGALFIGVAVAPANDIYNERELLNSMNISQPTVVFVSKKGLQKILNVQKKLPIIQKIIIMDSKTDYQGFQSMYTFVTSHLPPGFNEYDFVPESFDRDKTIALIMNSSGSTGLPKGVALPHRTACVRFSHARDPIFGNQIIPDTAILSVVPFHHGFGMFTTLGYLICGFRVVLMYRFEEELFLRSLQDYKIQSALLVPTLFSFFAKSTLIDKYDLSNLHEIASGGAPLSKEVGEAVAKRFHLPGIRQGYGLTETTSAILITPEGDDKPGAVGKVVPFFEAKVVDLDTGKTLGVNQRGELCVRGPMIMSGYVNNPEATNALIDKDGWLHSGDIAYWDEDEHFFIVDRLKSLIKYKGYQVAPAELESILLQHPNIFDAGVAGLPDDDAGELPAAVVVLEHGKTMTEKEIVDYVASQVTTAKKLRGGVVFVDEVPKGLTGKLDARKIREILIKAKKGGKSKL

Turning to `CCCCCCCCCC`, the Potency entry in assay [1], in assay [2], in assay [4], in [5], in assay [6] and in [7] was “inactive” each time. The Potency entry in assay [8], in assay [9], in [10] and in assay [11] was “inactive” throughout. In addition, the compound was classed as inactive in assay [3] and in assay [12].

For `CCCCCCCCCCCCCCO`, the Potency result in [1], in assay [2], in [4], in assay [6], in assay [7] and in assay [8] was “inactive” each time. The Potency result in assay [9], in assay [10] and in assay [11] was “inactive” in each case. Besides, the outcome in assay [3] and in assay [12] was inactive. For the same compound, the Potency in assay [5] was 22.7 µM (active).

For the compound `CCN(CC)c1ccc(C(=O)c2ccccc2C(=O)O)c(O)c1`, the Potency result in assay [2], in assay [13], in assay [4], in [6], in assay [7] and in [15] was “inactive” in each case. Moreover, the Potency entry in assay [8], in assay [9], in assay [10] and in assay [11] was “inactive” in each case. Moreover, the compound was classed as inactive in assay [3]. For the same compound, the Potency in assay [14] was 10.9 µM (active) and 34.4 µM (active); in assay [5], 28.4 µM (active) and 25.2 µM (active); in assay [16], 61.3 µM (active) and 34.4 µM (active).

`COc1cc(Cc2cnc(N)nc2N)cc(OC)c1OC`: the Potency result in assay [2], in [14], in [4], in [5], in assay [6] and in [7] was “inactive” throughout. The Potency entry in [8], in assay [9], in assay [10] and in assay [11] was “inactive” in each case. The result in assay [3], in assay [17] and in assay [18] was inactive.

`CCCCCCCCCCCCCCCO`: the Potency result in assay [2], in [13], in assay [14], in assay [4], in [5] and in assay [6] was “inactive” each time. Also, the Potency result in [7], in assay [8], in [9], in [10] and in assay [11] was “inactive” in each case. Besides, the result in assay [3], in [20] and in assay [12] was inactive. In addition, the Potency in assay [19] is 69.1 µM (active) and inactive.

Take `CCCCCCCCCCCCc1ccccc1`: the Potency result in [2], in [14], in assay [4], in assay [5], in [6] and in assay [7] was “inactive” throughout. Also, the Potency result in [15], in assay [16], in assay [8], in [19], in [9] and in [10] was “inactive” each time. The Potency result in assay [11] was “inactive”. For the same compound, the result in [3], in assay [20] and in [12] was inactive.

Regarding `C[C@H]1C[C@H]2[C@@H]3CCC4=CC(=O)C=C[C@]4(C)[C@@]3(F)[C@@H](O)C[C@]2(C)[C@@]1(O)C(=O)CO`, the Potency entry in assay [1], in assay [2], in assay [4], in assay [6], in assay [7] and in assay [15] was “inactive” in each case. For the same compound, the Potency result in assay [16], in assay [8], in assay [10] and in [11] was “inactive” each time. Besides, the compound was classed as inactive in [3].

For `CC1=CC(=O)NS(=O)(=O)O1`, the Potency entry in assay [1], in [2], in assay [4], in assay [6], in [7] and in assay [16] was “inactive” throughout. The Potency result in assay [8], in assay [9], in assay [10] and in assay [11] was “inactive” each time. In addition, the outcome in assay [3] and in assay [12] was inactive. Also, the Potency in [15] was 48.7 µM (active) and inactive.

Take `OCCOCCOCCO`: the Potency entry in assay [2], in assay [4], in assay [5], in [6], in assay [7] and in assay [15] was “inactive” throughout. Besides, the Potency entry in assay [16], in assay [8], in assay [19], in assay [9], in assay [10] and in [11] was “inactive” throughout. Also, the call in assay [3], in [20] and in assay [12] was inactive.

Take `ON=C1CCCCC1`: the Potency entry in assay [2], in assay [13], in [14], in assay [4], in assay [5] and in assay [6] was “inactive” throughout. Moreover, the Potency entry in assay [7], in assay [15], in assay [16], in assay [8], in assay [19] and in [9] was “inactive” in each case. For the same compound, the Potency entry in [10] and in assay [11] was “inactive” in each case. Further, the outcome in assay [3], in assay [20] and in assay [12] was inactive.

As to `CCCCC(CC)COC(=O)CCCCC(=O)OCC(CC)CCCC` (stereo not drawn), the Potency entry in [2], in [13], in [14], in assay [4], in assay [5] and in assay [6] was “inactive” in each case. Moreover, the Potency entry in assay [7], in assay [15], in assay [16], in [8], in [9] and in assay [10] was “inactive” throughout. The Potency entry in assay [11] is “inactive”. Further, the call in assay [3] and in [12] was inactive.

For the origin of these results see PubChem BioAssay (Tox21).
